Here are results for 38 molecules from ChEMBL document CHEMBL4513141, “CO-ADD screening of NIH (USA) - Clinical Collection” (2021).

For orientation: Inhibition means the relative decrease from the control value, in per cent.

Entries with a potency or affinity are not part of this list.

This assay deals with Cryptococcus neoformans. Particulars: Concentration 20 uM; ASSAY_TEST Inhibition of Fungal Growth; detection method Resazurin; Absorption (OD600-OD570); plate type 384well; NBS; CORNING #3640.
In the case of `C[C@]12CCC(=O)C=C1CC[C@@H]1[C@@H]2[C@@H](O)C[C@@]2(C)[C@H]1CC[C@]2(O)C(=O)COC(=O)CCC(=O)O` [HYDROCORTISONE HEMISUCCINATE ANHYDROUS], the Inhibition is listed as 6.86%.

Take `CNCC[C@@H](Oc1ccccc1C)c1ccccc1.Cl` [ATOMOXETINE HYDROCHLORIDE]: the Inhibition stood at 5.55%.

In the case of `CC1(C)C[C@@H]1C(=O)N/C(=C\CCCCSC[C@H](N)C(=O)O)C(=O)[O-].[Na+]` [CILASTATIN SODIUM], the Inhibition is recorded as -1.08%.

Take `CC(C)[C@H]1CC[C@H](C(=O)N[C@H](Cc2ccccc2)C(=O)O)CC1` [NATEGLINIDE]: the Inhibition is reported as -0.58%.

On to `CC(=O)O.CC(C)C[C@H](NC(=O)[C@@H](COC(C)(C)C)NC(=O)[C@H](Cc1ccc(O)cc1)NC(=O)[C@H](CO)NC(=O)[C@H](Cc1c[nH]c2ccccc12)NC(=O)[C@H](Cc1c[nH]cn1)NC(=O)[C@H]1CCC(=O)N1)C(=O)N[C@H](CCCNC(=N)N)C(=O)N1CCC[C@@H]1C(=O)NNC(N)=O`, for which the Inhibition was -3.07%.

As for `CC(N)(Cc1ccc(O)c(O)c1)C(=O)O` (stereo not drawn) [METHYLDOPA (RACEMIC)], the Inhibition was determined as 7.73%.

In the case of `O=C(CCNNC(=O)c1ccncc1)NCc1ccccc1` [NIALAMIDE], the Inhibition was -3.3%.

With `O=C1Nc2ccc(Cl)cc2[C@@](C#CC2CC2)(C(F)(F)F)O1` [EFAVIRENZ], the Inhibition is -5.8%.

For `Cl.O=C1c2c(O)ccc(O)c2C(=O)c2c(NCCNCCO)ccc(NCCNCCO)c21`, the Inhibition worked out at 21.29%.

Turning to `CCCCC(=O)O[C@H]1CC[C@H]2[C@@H]3CCc4cc(O)ccc4[C@H]3CC[C@]12C` [ESTRADIOL VALERATE], the Inhibition worked out at 2.38%.

Take `CC(C)(C)NC[C@H](O)COc1nsnc1N1CCOCC1.O=C(O)/C=C\C(=O)O` [TIMOLOL MALEATE]: the Inhibition is -3.81%.

As for `CC[C@@]1(O)C(=O)OCc2c1cc1n(c2=O)Cc2cc3c(CN(C)C)c(O)ccc3nc2-1.Cl` [TOPOTECAN HYDROCHLORIDE], the Inhibition is on record as -3.31%.

For the molecule `CNCCC=C1c2ccccc2CCc2ccccc21.Cl` [NORTRIPTYLINE HYDROCHLORIDE], the Inhibition is on record as -10.6%.

In the case of `O=C1CN(/N=C/c2ccc(-c3ccc([N+](=O)[O-])cc3)o2)C(=O)[N-]1.[Na+]` [DANTROLENE SODIUM], the Inhibition was 5.43%.

As to `CC(C(O)c1ccc(O)cc1)N1CCC(Cc2ccccc2)CC1.O.O=C(O)C(O)C(O)C(=O)O` (stereo not drawn), the Inhibition is reported as -4.72%.

Regarding `CN(C)CCC[C@@]1(c2ccc(F)cc2)OCc2cc(C#N)ccc21.O=C(O)C(=O)O` [ESCITALOPRAM OXALATE], the Inhibition was -10.38%.

As for `CC(=O)[C@@]1(O)CC[C@H]2[C@@H]3C[C@H](C)C4=CC(=O)CC[C@]4(C)[C@H]3CC[C@@]21C`, the Inhibition is on record as -0.94%.

In the case of `Cl.O.c1cnc(N2CCN(Cc3ccc4c(c3)OCO4)CC2)nc1`, the Inhibition is on record as -7.46%.

For the molecule `C[C@]12CC[C@@H]3c4ccc(OS(=O)(=O)[O-])cc4CC[C@H]3[C@@H]1CCC2=O.[Na+]` [ESTRONE SODIUM SULFATE], the Inhibition is -4.65%.

With `COc1ccc(Cl)cc1C(=O)NCCc1ccc(S(=O)(=O)NC(=O)NC2CCCCC2)cc1` [GLYBURIDE], the Inhibition stood at 1.86%.

`Cc1ccc(O)c([C@H](CCN(C(C)C)C(C)C)c2ccccc2)c1.O=C(O)C(O)C(O)C(=O)O` [TOLTERODINE TARTRATE]: the Inhibition was -7.64%.

As for `CCOC(=O)[C@@H](CCc1ccccc1)N[C@@H](C)C(=O)N1CCC[C@H]1C(=O)O.O=C(O)/C=C\C(=O)O`, the Inhibition is recorded as -1.23%.

`CC1=Nc2ccc(Cl)cc2S(=O)(=O)N1` [DIAZOXIDE]: the Inhibition is -6.19%.

In the case of `C[C@]12C=CC(=O)C=C1CC[C@@H]1[C@@H]2C(=O)C[C@@]2(C)[C@H]1CC[C@]2(O)C(=O)CO` [PREDNISONE], the Inhibition was -7.34%.

Regarding `C[C@]12CCC(=O)C=C1CC[C@@H]1[C@@H]2C(=O)C[C@@]2(C)[C@H]1CC[C@]2(O)C(=O)CO` [CORTISONE], the Inhibition stood at 0.81%.

`CCCC(CCC)C(=O)O` [VALPROIC ACID]: the Inhibition was -4.42%.

With `CNC(=C[N+](=O)[O-])NCCSCc1ccc(CN(C)C)o1.Cl` [RANITIDINE HYDROCHLORIDE], the Inhibition stood at 5.97%.

In the case of `CC(C[N+](C)(C)C)OC(N)=O.[Cl-]` (stereo not drawn) [BETHANECHOL CHLORIDE], the Inhibition turned out to be 0.14%.

With `C[C@H]1C[C@@H]2[C@H]([C@@H](O)C[C@@]3(C)[C@H]2CC[C@]3(O)C(=O)CO)[C@@]2(C)C=CC(=O)C=C12` [METHYLPREDNISOLONE], the Inhibition is on record as -7.56%.

With `NC(=O)c1cnccn1` [PYRAZINAMIDE], the Inhibition is given as -9.58%.

With `COCCOC(=O)C1=C(C)NC(C)=C(C(=O)OC(C)C)C1c1cccc([N+](=O)[O-])c1` (stereo not drawn) [NIMODIPINE], the Inhibition is reported as -7.18%.

On to `CC(=O)O.CNC(=N)NCCC[C@H](N)C(=O)O` [TILARGININE ACETATE], for which the Inhibition is -3.5%.

As to `CC(=O)OCC(=O)[C@@]1(O)CC[C@H]2[C@@H]3C[C@H](C)C4=CC(=O)C=C[C@]4(C)[C@H]3[C@@H](O)C[C@@]21C` [METHYLPREDNISOLONE ACETATE], the Inhibition was -0.41%.

As for `C[C@H]1O[C@@H](O[C@H]2[C@@H](O)C[C@H](O[C@H]3[C@@H](O)C[C@H](O[C@H]4CC[C@@]5(C)[C@H](CC[C@@H]6[C@@H]5C[C@@H](O)[C@]5(C)C(C7=CC(=O)OC7)CC[C@]65O)C4)O[C@@H]3C)O[C@@H]2C)C[C@H](O)[C@@H]1O` (stereo partly drawn), the Inhibition is on record as -6%.

As for `CCOC(=O)[C@H](CCc1ccccc1)N[C@H]1CCc2ccccc2N(CC(=O)O)C1=O.Cl` [BENAZEPRIL HYDROCHLORIDE], the Inhibition is on record as 0.84%.

Regarding `CC1CC2C3CCC4=CC(=O)C=CC4(C)[C@@]3(Cl)C(O)CC2(C)C1(O)C(=O)CO` (stereo partly drawn), the Inhibition was -2.46%.

Take `CC1=C(CC(=O)O)c2cc(F)ccc2/C1=C\c1ccc([S+](C)[O-])cc1` (stereo not drawn): the Inhibition is -1.21%.

As to `CC[C@]1(O)C[C@@H]2CN(CCc3c([nH]c4ccccc34)[C@@](C(=O)OC)(c3cc4c(cc3OC)N(C=O)[C@H]3[C@@](O)(C(=O)OC)[C@H](OC(C)=O)[C@]5(CC)C=CCN6CC[C@]43[C@@H]65)C2)C1.O=S(=O)(O)O`, the Inhibition is -7.42%.
